Sampled rows, rich in hits. Any-hit rate of the full collection: about 2.8%.
SENP8 block-1 = SENP8 protease inhibitors, primary screen, biochemical, luminescence | Sentrin-specific protease 8 (Homo sapiens), Q96LD8 | purified SENP8, Z-RLRGG-aminoluciferin cleavage | inhibition, % at 10 µM | 330,000 tested, 1.2% active; in the data active = inhibition above about 50%
Target sequence (Q96LD8 whole entry, looked up): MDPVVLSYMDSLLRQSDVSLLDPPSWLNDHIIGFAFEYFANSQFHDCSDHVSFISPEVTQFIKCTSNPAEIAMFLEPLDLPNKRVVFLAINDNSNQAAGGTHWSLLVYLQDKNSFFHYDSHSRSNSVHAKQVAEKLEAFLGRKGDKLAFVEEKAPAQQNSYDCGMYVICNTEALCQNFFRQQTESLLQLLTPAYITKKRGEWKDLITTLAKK
SENP7 block = SENP7 protease inhibitors, primary screen, biochemical, luminescence, uHTS; inhibition, % at 5 µM; Sentrin-specific protease 7 (Homo sapiens), Q9BQF6; 330,000 tested, 1.5% active; recombinant SENP7, Z-RLRGG-aminoluciferin luminescence, 40 min;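 active = inhibition above about 50% at the single test dose, limit read from the data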;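 note: plate controls were DMSO with enzyme for no effect and no enzyme buffer wells for full effect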
SENP8 block-2 = human SENP8 protease inhibitors, primary screen, biochemical, fluorescence, Nedd8 protein substrate, uHTS | Sentrin-specific protease 8 (Homo sapiens), Q96LD8 | recombinant SENP8 | inhibition, % at 20 µM | 360,000 tested, 0.64% active | AID 602440, 2012; in the data active = inhibition mostly above about 40%, no sharp cut-off; inactive = mostly below about 27%
HSP90 refold inh = HSP90 inhibitors, primary screen, cell lysate, luminescence. Heat shock protein HSP 90 (rabbit reticulocyte lysate; luciferase refolding). Rabbit reticulocyte lysate, luciferase refolding luminescence, 3 h. inhibition, % at 5.6 µM. 290,000 tested, 0.91% active;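 active = inhibition above the screen-wide mean plus 3 SD, computed separately per campaign, cut at about 16% in these data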;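 note: 0% = DMSO wells and 100% = 60 µM geldanamycin wells; inhibitors lower the luminescence because luciferase stays unfolded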
SENP6 inh = SENP6 protease inhibitors, primary screen, biochemical, luminescence, uHTS | Sentrin-specific protease 6 (Homo sapiens), Q9GZR1 | Recombinant SENP6 catalytic domain, aminoluciferin luminescence | inhibition, % at 10 µM | 330,000 tested, 1.8% active;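 active = inhibition above about 50% at the single tested dose, limit read from the data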;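 note: plate controls were DMSO wells with enzyme for no effect and DMSO wells lacking enzyme for full effect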
Target sequence (Q9GZR1 628-1112 limits assumed): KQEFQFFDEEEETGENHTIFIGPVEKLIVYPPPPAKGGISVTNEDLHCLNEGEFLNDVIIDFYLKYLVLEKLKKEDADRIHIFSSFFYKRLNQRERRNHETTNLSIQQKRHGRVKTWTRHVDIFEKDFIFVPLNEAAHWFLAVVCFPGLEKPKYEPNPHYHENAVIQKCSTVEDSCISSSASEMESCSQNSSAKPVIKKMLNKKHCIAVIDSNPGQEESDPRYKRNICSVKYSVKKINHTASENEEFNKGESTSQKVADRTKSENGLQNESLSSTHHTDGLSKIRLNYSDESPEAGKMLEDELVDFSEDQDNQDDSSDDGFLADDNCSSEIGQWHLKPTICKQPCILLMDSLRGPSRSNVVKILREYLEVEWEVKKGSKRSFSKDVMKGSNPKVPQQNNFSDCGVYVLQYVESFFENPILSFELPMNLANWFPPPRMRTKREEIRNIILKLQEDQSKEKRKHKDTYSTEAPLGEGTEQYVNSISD
HSP90 inh confirm = HSP90 inhibitors, confirmation, cell lysate, luminescence. inhibition, % at 5.9 µM. AID 1846, 2009. rabbit reticulocyte lysate, luciferase refolding luminescence, 3 h. shares compounds with HSP90 refold inh. 2,300 tested, 64% active; in the data active = inhibition above about 18%;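 note: 0% = vehicle wells and 100% = reference inhibitor wells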
luciferase ctr = firefly luciferase inhibitors, HSP90 counter-screen, confirmation, artefact control for HSP90 inhibitor project, biochemical, luminescence, triplicate. shares compounds with HSP90 refold inh. purified native firefly luciferase. inhibition, % at 5.9 µM. 2,300 tested, 48% active. AID 1847, 2009;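 active = inhibition above the mean inhibition of all tested sample wells plus 3 SD, cut at about 10% in these data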;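 note: 0% = DMSO with luciferase and 100% = wells lacking luciferase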
* hit, by the source's call; . = no result shown.

SMILES | SENP8 block-1 | SENP7 block | SENP8 block-2 | HSP90 refold inh | SENP6 inh | HSP90 inh confirm | luciferase ctr
CC(=O)Nc1cccc(-c2ccnc3c2CC(C)(C(=O)NCCc2ccccc2)O3)c1 (stereo unspecified) | . | . | 11.2 | . | . | . | .
O=C1CC(C(=O)O)S/C(=N\N=C\c2ccc(Br)cc2)N1 (stereo unspecified) | -12.3 | -7.7 | 23.6 | 27.3* | 4.0 | 22.3* | -13.6
O=C(Oc1ccc(-c2cnc3ccccc3n2)cc1)c1cccc([N+](=O)[O-])c1 | 13.6 | 0.8 | -63.6 | -3.1 | 23.7 | . | .
c1cc(-c2cccs2)nc(-c2cccs2)c1 | 2.6 | 0.2 | 12.9 | -2.0 | -6.4 | . | .
CCCCN(C)C(=O)Cc1c(OC)ccc2cc(Br)ccc12 | -3.6 | -1.8 | -4.3 | 0.3 | -19.8 | . | .
Cc1nnc(N/N=C/c2cc(C)n(-c3ccc(F)cc3)c2C)n1N | 5.7 | 4.3 | 31.8 | 18.6* | 12.3 | -6.1 | -7.2
Oc1ccc(/C=N/N=C(c2ccccc2)c2ccccc2)c(O)c1O | . | . | 33.5* | 2.3 | . | . | .
O=C(O)c1ccc(Cn2cc(/C=C\[N+](=O)[O-])c3ccccc32)o1 | -1.1 | -8.4 | 1.3 | 43.4* | 3.3 | 3.7 | -5.4
O=C(O)c1ccc(-c2ccc(-c3ccccc3)cc2)s1 | 96.7* | 101.3* | -299.4 | 93.6* | 99.0* | 93.4* | 83.4*
Fc1ccc(-n2nnc(-c3cccnc3)n2)cc1 | -5.7 | 20.8 | 14.9 | 8.7 | 21.7 | . | .
COc1ccc(C(=O)Nn2c(SCc3ccc([N+](=O)[O-])cc3)nc3ccccc3c2=O)cc1 | 0.8 | 2.8 | 19.3 | 55.2* | -4.6 | 45.1* | 33.4*
Cc1ccc2cc(CCNC(=O)c3ccc(S(=O)(=O)N4CCOCC4)cc3)c(=O)[nH]c2c1 | -9.6 | -1.0 | -31.0 | -1.6 | 9.6 | . | .
Cc1ccc(S(=O)(=O)c2c(C)nn(C(C)(C)C)c2OC(=O)CC(C)C)cc1 | -1.8 | 11.6 | 25.3 | 1.1 | 1.0 | . | .
CC1(C)CC(=O)C(C=Nc2ccc3[nH]ncc3c2)=C(O)C1 | -4.1 | 4.8 | -104.5 | 1.2 | 2.7 | . | .
CSc1ccccc1C(=O)C1CCCN(Cc2c(C)n(C)n(-c3ccccc3)c2=O)C1 (stereo unspecified) | -2.6 | -0.3 | 8.5 | 0.5 | -15.8 | . | .
CC(C)NC(=O)CN1C(=O)c2cccc3cccc1c23 | 5.6 | -3.7 | -133.9 | -3.0 | 20.1 | . | .
Clc1ccc(-n2ncc3c(N4CCCC4)ncnc32)cc1 | 7.7 | 1.6 | 9.4 | 30.8* | 46.7 | 61.8* | 58.5*
Cc1ccc(S(=O)(=O)/N=C2\C=C(Nc3cccc(C(=O)O)c3)C(=O)c3ccccc32)cc1 | 92.9* | 63.5* | 83.1* | 96.0* | 91.1* | 92.0* | -8.3
CCOc1[nH]n(-c2ccccc2)c(=O)c1C=Nc1ccccc1 | -6.8 | -4.4 | 16.5 | 1.4 | -6.5 | . | .
CCN(CCNCC(O)COCc1ccc(Cl)cc1)c1cccc(C)c1 (stereo unspecified) | -5.3 | -2.3 | 11.9 | 4.7 | -9.0 | . | .
C/C(=N\NC(=O)c1nnn(-c2nonc2N)c1-c1cccs1)c1cccnc1 | 4.0 | -0.2 | 8.4 | -1.5 | 4.9 | . | .
COc1ccc(NC(=O)N2CCCC(c3nc(-c4ccc(OC)cc4)no3)C2)cc1 (stereo unspecified) | -0.9 | 2.2 | 14.9 | 20.5* | -1.6 | -7.5 | -11.5
CC(=O)N(C)/C=C1\Sc2ccccc2C1=O | -16.5 | -8.3 | -98.1 | 35.7* | -6.2 | -1.5 | -12.8
Nc1sc2c(c1C(=O)c1ccccc1)CCCC2 | -1.3 | 8.0 | 5.5 | 31.0* | -6.7 | 10.6 | 1.2
O=C1c2ccccc2-c2c1cccc2C(=O)N(CCO)CCO | -1.5 | 4.0 | 10.1 | 0.7 | -0.5 | . | .
SMILES | SENP8 block-1 | SENP7 block | SENP8 block-2 | HSP90 refold inh | SENP6 inh | HSP90 inh confirm | luciferase ctr
C#CCOCCOCCOCCNc1nc(N2CCN(C(=O)[C@H](Cc3cc4ccccc4[nH]3)n3cc([C@@H](N)CC(C)C)nn3)CC2)nc(N2CCN(C(=O)[C@H](Cc3cc4ccccc4[nH]3)n3cc([C@@H](N)CC(C)C)nn3)CC2)n1 | -21.8 | 6.0 | -1.3 | 20.4* | -13.5 | 18.2* | -9.8
Cn1cc(CN2CCCC(C(=O)Nc3cccc(-c4cc5ccccc5[nH]4)c3)C2)cn1 (stereo unspecified) | -2.0 | 3.9 | -393.4 | 22.7* | -6.6 | 6.9 | -11.2
CCCCCC(=O)N1CCCC(c2nc(-c3ccc(OC)cc3)no2)C1 (stereo unspecified) | -0.6 | -0.7 | 20.6 | -2.4 | -7.2 | . | .
C/C(=N\Nc1ccc(C(=O)O)cc1)c1ccc2c(c1)Nc1ccccc1S2 | 2.7 | 1.1 | -393.4 | 24.2* | 13.6 | 28.3* | -28.7
CCOc1ccc(NC(=O)N2CCC(c3nc4ccccc4o3)CC2)cc1 | -5.0 | 0.5 | 25.4 | 0.8 | -34.3 | . | .
O=C(CCCOc1ccccc1)Nc1ccc(Cl)cn1 | 5.4 | 2.6 | 0.3 | -3.1 | -1.0 | . | .
O=C(O)c1ccc(CCCc2ccccc2)cc1 | . | . | 9.0 | . | . | . | .
C#CCOCCOCCOCCNc1nc(N2CCN(C(=O)[C@H](Cc3cc4ccccc4[nH]3)n3cc([C@@H](N)C(C)CC)nn3)CC2)nc(N2CCN(C(=O)[C@H](Cc3cc4ccccc4[nH]3)n3cc([C@@H](N)Cc4ccc(O)cc4)nn3)CC2)n1 (stereo partly specified) | -18.5 | 34.7 | . | 21.1* | -27.3 | 27.2* | -8.0
COc1ccc(CC(=O)Nc2cc(=O)n(C)c(=O)n2C)cc1 | -3.2 | 4.4 | -2.2 | -1.1 | 9.4 | . | .
CC(C)(C)c1ccc(C(=O)Nc2cccc3c(=O)[nH][nH]c(=O)c23)cc1 | . | . | -285.1 | 46.6* | . | 62.5* | 20.8*
Cc1c(-c2nc(-c3ccc(C(F)(F)F)cc3)no2)n(C)oc1=O | 2.7 | 4.3 | -298.1 | 17.5* | 18.2 | 73.6* | -10.3
O=C(O)c1ccc2noc(-c3ccccc3)c2c1 | 4.6 | 1.4 | -3.8 | 40.6* | 4.7 | 12.1 | -15.2
CCCCC(=O)Nc1cc2nn(-c3ccc(OC)cc3)nc2cc1C | -2.5 | -11.5 | -320.1 | -0.2 | -50.1 | . | .
Cc1ccccc1C(=O)Nc1ccc(C(=O)N/N=C/c2ccc(O)cc2)cc1 | -13.4 | -7.4 | -177.2 | -6.2 | -30.2 | . | .
Cc1cc2ccccc2n1CCNC(=O)c1cccs1 | -0.3 | 2.1 | -44.4 | 23.0* | 3.7 | 39.4* | -3.3
Cc1nnc(NC(=O)c2sc3ccccc3c2Cl)s1 | 1.2 | 0.7 | -41.4 | 18.0* | 47.3 | 34.7* | 18.5*
O=C(Nc1ccccc1C(=O)N1CCCC1)c1ccccc1 | -0.6 | -2.9 | 1.7 | 27.2* | -4.7 | -3.2 | -4.7
CCc1ccc(S(=O)(=O)/N=C2\C=C(Nc3ccc(C(=O)O)cc3)C(=O)c3ccccc32)cc1 | 93.9* | 63.0* | 44.4* | 93.0* | 91.8* | 95.7* | -3.3
Cc1ccc(NC(=O)c2ccco2)c(NC(=O)c2ccccc2C)c1 | 1.3 | 1.1 | 4.4 | 4.1 | -9.8 | . | .

Screens as filed in PubChem BioAssay.
